Measured values: PubChem BioAssay (EPA / NIEHS)
Records with an inconclusive call do not appear. Activity calls are given as the source filed them. Rule for the calls: active = hit-call score of the fitted dose curve at least 0.9, where 1 is the maximum; inconclusive = response in the unintended direction; inactive = score below 0.9.

How the values were obtained:
[1] = VALA_TUBHUV_Antagonist_CellCount: Viability Assessment in the VALA Sciences human Umbilical Vein Endothelial Tubule Formation (TUBHUV) Antagonism Assay (AID 2284310)
Outline: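 HUVEC co-cultured with HDF (1:3) 3 days in 10 ng/ml VEGF, then 3 days with compounds in VEGF medium. Fixed, nuclear stain and CD31 immunofluorescence, imaged; cell counts fitted versus 0.1% DMSO, loss of signal read as lower viability.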

[2] = VALA_MIGHUV2_WoundArea: VALA Sciences human Umbilical Vein Endothelial Cell Migration (MIGHUV) Assay, Area of Scratch Wound after Recovery (AID 2284316)
Outline: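 HUVEC seeded at 9000 cells/well, scratched after 24 h; test chemical added within 30 min, 6-point concentration response in triplicate (0.1% DMSO vehicle). After 24 h wound recovery, cells fixed and Hoechst-stained nuclei in wound area imaged; Cytochalasin D reference control.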

[3] = VALA_MIGHUV1_ScratchOnly_CellCount: Viability Assessment in the VALA Sciences human Umbilical Vein Endothelial Cell Migration (MIGHUV) Assay, Scratch Wound Inhibited Recovery (AID 2284327)
Outline: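 HUVEC scratched after 24 h culture, chemical added within 30 min at 6 concentrations in triplicate (0.1% DMSO vehicle). After 24 h recovery, fixed cells were counted by Hoechst nuclear imaging in the wound area.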

[4] = VALA_MIGHUV1_ScratchOnly_WoundArea: VALA Sciences human Umbilical Vein Endothelial Cell Migration (MIGHUV) Assay, Area of Scratch Wound Inhibited Recovery (AID 2284336)
Outline: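 HUVEC monolayers (9000 cells/well) were scratched after 24 h, dosed within 30 min (six concentrations, triplicate, 0.1% DMSO), allowed 24 h recovery, then fixed. Hoechst-stained nuclei in the wound imaged; cytochalasin D as reference.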

[5] = VALA_TUBIPS_Agonist_CellCount: Viability Assessment in the VALA Sciences human iPS-derived Endothelial Tubule Formation (TUBIPS) Agonism Assay (AID 2284338)

Measured: outcome

COCc1cnc(C2=NC(C)(C(C)C)C(=O)N2)c(C(=O)O)c1 (stereo not given)
inactive: [1] | [2] | [3] | [4] | [5]
